Test results: PubChem BioAssay (NCI)
Compounds without any hit were thinned out: in the full panel of roughly 83,000, 20% have a hit.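 Assay: single dose, 48 h. Readout: percent growth (0 = no net growth; negative = cell death). Active: <10.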 A number with no mark means an inactive call. Activity calls are given as the source filed them.

Experiments:
Assay in all cases: NCI-60 one-dose screen, 48 h (100 = growth as untreated, 0 = no growth, -100 = all killed)
Settings in all cases: 10 µM unless noted
[1] = test system: HCT-15 colon
[2] = test system: HT29 colon
[3] = test system: SNB-75 CNS
[4] = test system: SNB-19 CNS
[5] = test system: U251 CNS
[6] = test system: PC-3 prostate
[7] = test system: UACC-62 melanoma
[8] = test system: LOX IMVI melanoma
[9] = test system: SK-MEL-28 melanoma
[10] = test system: SK-MEL-5 melanoma

Row | SMILES | growth [1] | growth [2] | growth [3] | growth [4] [%] | growth [5] | growth [6] | growth [7] | growth [8] | growth [9] | growth [10] [%]
1 | O=C1/C(=C/c2ccc([N+](=O)[O-])cc2)COc2ccc(O)c(O)c21 | -45.9% (active) | 4.87% (active) | 18.8% | 15 | -34.7% (active) | -6.72% (active) | -19.2% (active) | -75.5% (active) | 54.6% | –
2 | COc1ccc(/C(C)=C(\c2ccc(Cl)cc2)c2ccc(OCCN3CCCC3)cc2)cc1F | 1.16% (active) | -10.5% (active) | 47.6% | 42.8 | 19.1% | 30% | -30.2% (active) | -88.3% (active) | -42.1% (active) | –
3 | O=C1/C(=C/c2ccccc2[N+](=O)[O-])COc2ccc(O)c(O)c21 | -11.8% (active) | 5.22% (active) | 22.8% | 26.5 | 2.61% (active) | -0.516% (active) | -86.6% (active) | -73.2% (active) | -13.6% (active) | –
4 | O=C(Nc1ccccc1)c1sc(-c2cccc(C(F)(F)F)c2)cc1O | 69.5% | 93.7% | 78.5% | 69.6 | 51.6% | 81% | 23.3% | 86.4% | 53% | –
5 | CC(C)(C)c1ccc(C(=O)Nc2sc3c(c2C(N)=O)CCC(=O)C3)cc1 | -29.3% (active) | 3.24% (active) | -49.3% (active) | 15.2 | -43.8% (active) | -5.7% (active) | -36.7% (active) | -55.1% (active) | -14.9% (active) | –
6 | CC1=CC(=O)C(C(C)C)=CC1=Nc1cc(Br)c(O)c(Br)c1 | 21% | 66.2% | 27.1% | 42.1 | 5.45% (active) | – | 22.7% | 24% | 42.6% | 13.9
7 | CN(C)S(=O)(=O)n1cnc([C@@H]2[C@@H]3C(=O)OC[C@@H]3C[C@]23N=CN(Cc2ccccc2)C3=O)c1 | 98.4% | 89.7% | 67.5% | 98.2 | 107% | – | 106% | 101% | 108% | 102
8 | COc1ccc(-n2nnc(C(=O)NCCc3c[nH]c4ccc(F)cc34)c2C)cc1 | 104% | 86.4% | 93.7% | 105 | 92.4% | 87.4% | 98.4% | 98.6% | 109% | –
9 | C[C@@H]1CC[C@@H]2[C@@H]1[C@H](OC(=O)/C=C/c1ccccc1)[C@]1(C3CCCCC3)C[C@@H](NC(=O)CO)[C@@]2(C)O1 | 99% | 86% | 85% | 104 | 111% | 94% | 97% | 100% | 98.8% | –
10 | O=[N+]([O-])c1cccc(/C=C/c2ccccn2)c1 | 42.7% | 98% | 58.3% | 74.5 | 38.4% | – | 86.1% | 102% | 128% | 79
11 | O=C1C=CC(=Nc2cc(Br)c(O)c(Br)c2)C=C1 | 65.1% | 62% | 68.3% | 96.8 | 43.7% | – | 67.6% | 48.6% | 75.1% | 87.4
12 | Cc1nn(Cc2ccccc2)cc1C(=O)Nc1sc2c(c1C(N)=O)CCC(=O)C2 | 13.6% | 13.1% | 54.5% | 63 | 23.2% | – | 13.9% | 17.2% | 29.8% | 28.8
